This is an account of results in PubChem BioAssay (NCI).

Test systems include NCI-H23 lung; NCI-H322M lung; HOP-62 NSCLC; NCI-H460 lung; HOP-92 NSCLC; A549/ATCC NSCLC; 786-0 renal; COLO 205 colon; DU-145 prostate; K-562 leukemia; MALME-3M melanoma; MDA-MB-231 breast; RXF 393 renal; SF-268 CNS; SF-295 CNS; SF-539 CNS; UACC-257 melanoma; M14 melanoma; NCI-H522 lung.
What all share (test): NCI-60 one-dose screen, 48 h (100 = growth as untreated, 0 = no growth, -100 = all killed)
Holding throughout (settings): 10 µM unless noted

Compounds without any hit were thinned out: in the full panel of roughly 83,000, 20% have a hit.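 How to read the values: 0–100, growth inhibition (40 = 60% inhibited); 0, no net growth; -100 to 0, cell death (-40 = 40% of starting cells died; -100 = all dead).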 Unmarked numbers belong to inactive results. Calls of active or inactive are those of the source. How the source made its calls: active means growth percent below 10; inactive means the rest.

`CCCCn1sc(=O)n(Cc2ccc(CNC(=O)OCc3ccc4c(Br)cc(Br)c(O)c4n3)cc2)c1=O`: the growth in the assay with NCI-H23 lung was 36.1%; in the assay with NCI-H322M lung it was 46%; in the assay with HOP-62 NSCLC, 27.1%; in the assay on NCI-H460 lung, 4.44% (active); with HOP-92 NSCLC it was 37.8%; in the assay on A549/ATCC NSCLC it was 18.9%. The growth in the assay with 786-0 renal is 92.2%; in the assay on COLO 205 colon, 114%; in the assay on DU-145 prostate, 6.37% (active); in the assay with K-562 leukemia it was 12.8%; in the assay on MALME-3M melanoma it was 61.1%; in the assay on MDA-MB-231 breast, 38.6%. The growth is 15.9% in the assay on RXF 393 renal; 33.9% with SF-268 CNS; 13.7% in the assay on SF-295 CNS; -14% (active) with SF-539 CNS; 48.4% in the assay with UACC-257 melanoma; 10.4% in the assay on M14 melanoma.
`Cc1ccc(/C=C2\CN(C(=O)C(Cl)Cl)C/C(=C\c3ccc(C)cc3)C2=O)cc1`: the growth with NCI-H23 lung is -35.9% (active); with NCI-H322M lung, -53.7% (active); in the assay on HOP-62 NSCLC, -16.4% (active); in the assay on NCI-H460 lung it was -56.1% (active); in the assay on HOP-92 NSCLC, -47.9% (active); in the assay on A549/ATCC NSCLC it was 2.86% (active). Besides, the growth in the assay on 786-0 renal is -68.6% (active); in the assay on COLO 205 colon, -63% (active); in the assay with DU-145 prostate, -82.7% (active); with K-562 leukemia, -0.0477% (active); with MALME-3M melanoma, -56.5% (active); in the assay on MDA-MB-231 breast, -3.27% (active). Further, the growth with RXF 393 renal is -88.1% (active); in the assay with SF-268 CNS, -20.4% (active); in the assay on SF-295 CNS it was -7.46% (active); in the assay with SF-539 CNS it was -86.4% (active); in the assay with UACC-257 melanoma it was -33.1% (active); in the assay on M14 melanoma, -65.6% (active).
Consider `COCCCOc1cc(C[C@@H](C[C@H](N)[C@@H](O)C[C@H](C(=O)NCC(C)(C)C(N)=O)C(C)C)C(C)C)ccc1OC`, for which the growth in the assay with NCI-H23 lung was 99.4%; in the assay on NCI-H322M lung, 114%; with HOP-62 NSCLC it was 114%; with NCI-H460 lung, 112%; in the assay on NCI-H522 lung, 101%; with A549/ATCC NSCLC, 103%. Also, the growth in the assay on 786-0 renal is 103%; in the assay on COLO 205 colon, 112%; in the assay on DU-145 prostate, 124%; in the assay on K-562 leukemia, 103%; with MALME-3M melanoma it was 109%; with MDA-MB-231 breast, 102%. Also, the growth in the assay on RXF 393 renal was 104%; in the assay on SF-268 CNS it was 117%; with SF-295 CNS, 93%; in the assay on SF-539 CNS it was 103%; with UACC-257 melanoma, 104%; with M14 melanoma, 109%.
Consider `COC(=O)C1=Nc2ccc(F)cc2/C1=C\c1sc(Nc2ccc(O)cc2)nc1O`, for which the growth with NCI-H23 lung was 73.4%; with NCI-H322M lung it was 96.7%; with HOP-62 NSCLC it was 64.3%; in the assay on HOP-92 NSCLC, 42.7%; in the assay on NCI-H522 lung, 47.4%; in the assay on A549/ATCC NSCLC it was 99%. For the same molecule, the growth in the assay on 786-0 renal was 66.1%; in the assay on COLO 205 colon, 101%; in the assay with DU-145 prostate, 93.9%; in the assay on K-562 leukemia, 23.2%; in the assay on MALME-3M melanoma, 45.9%; in the assay on MDA-MB-231 breast, 76.7%. Also, the growth in the assay on RXF 393 renal was 43.6%; with SF-268 CNS, 59.8%; in the assay with SF-295 CNS, 61%; in the assay with SF-539 CNS, 55.4%; in the assay on UACC-257 melanoma, 72.2%; with M14 melanoma, 49%.
As to `CN1CCN(C(=O)c2cc(-c3ccc4ncnc(N5CCc6cc(F)c(Cl)cc65)c4c3)cnc2N)CC1`, the growth is 8.25% (active) in the assay with NCI-H23 lung; -8.41% (active) in the assay with NCI-H322M lung; 12% in the assay on HOP-62 NSCLC; 8.83% (active) in the assay on NCI-H460 lung; -27.2% (active) in the assay on HOP-92 NSCLC; 2.49% (active) in the assay on NCI-H522 lung. Besides, the growth in the assay on A549/ATCC NSCLC is 3.84% (active); with 786-0 renal it was 2.28% (active); in the assay on COLO 205 colon, 3.92% (active); with DU-145 prostate, 8.87% (active); in the assay with K-562 leukemia it was 11.1%; in the assay on MALME-3M melanoma, -38.6% (active). Also, the growth is 10.5% in the assay with MDA-MB-231 breast; -48.9% (active) in the assay on RXF 393 renal; 0.525% (active) in the assay on SF-268 CNS; 0.0297% (active) in the assay on SF-295 CNS; -24.3% (active) in the assay with SF-539 CNS; 6% (active) with UACC-257 melanoma. For the same molecule, the growth with M14 melanoma was 1.59% (active).
Take `N#Cc1c(-c2ccccc2)c(C#N)c2c(C#N)c(N)nn2c1N`: the growth in the assay with NCI-H23 lung is 72.2%; in the assay with NCI-H322M lung, 83.5%; in the assay with HOP-62 NSCLC it was 40.2%; in the assay on NCI-H460 lung, 19.7%; with HOP-92 NSCLC it was 27.1%; in the assay with NCI-H522 lung, 13.1%. In addition, the growth is 38.7% in the assay on A549/ATCC NSCLC; 53.4% in the assay with 786-0 renal; 29.4% with COLO 205 colon; 78.6% with DU-145 prostate; 6.77% (active) with K-562 leukemia; 39.6% with MALME-3M melanoma. For the same molecule, the growth is 33.6% in the assay on MDA-MB-231 breast; 69.8% with RXF 393 renal; 56.3% in the assay on SF-268 CNS; 33.4% in the assay on SF-295 CNS; 37.2% with SF-539 CNS; 51.1% with UACC-257 melanoma. Moreover, the growth in the assay on M14 melanoma is 32.9%.
In the case of `CC(C)[C@@]12C[C@@H](OC(=O)COC(=O)c3ccccc3)[C@@](C)(O1)[C@@H]1CC[C@@H](C)[C@H]1[C@@H]2OC(=O)/C=C/c1ccccc1`, the growth in the assay with NCI-H23 lung is 90.1%; in the assay with NCI-H322M lung it was 87%; in the assay with HOP-62 NSCLC, 89.5%; in the assay on NCI-H460 lung, 95.3%; with HOP-92 NSCLC, 76.9%; with NCI-H522 lung it was 80.9%. Also, the growth was 80.9% with A549/ATCC NSCLC; 68.7% in the assay on 786-0 renal; 108% in the assay on COLO 205 colon; 101% in the assay with DU-145 prostate; 75.4% with K-562 leukemia; 106% in the assay with MALME-3M melanoma. The growth in the assay with MDA-MB-231 breast was 86.3%; in the assay on RXF 393 renal, -2.22% (active); in the assay on SF-268 CNS it was 63.4%; in the assay on SF-295 CNS it was 94.5%; with SF-539 CNS, 95.4%; with UACC-257 melanoma it was 95.3%. Besides, the growth in the assay on M14 melanoma is 104%.
With `O=C1NC(=C(Cl)Cl)/C(=N/S(=O)(=O)N2CCCCC2)N1`, the growth in the assay on NCI-H23 lung is 53.9%; in the assay on NCI-H322M lung, 92.5%; in the assay with HOP-62 NSCLC, 62.1%; with NCI-H460 lung, 94.2%; in the assay on HOP-92 NSCLC it was -81.8% (active); in the assay on NCI-H522 lung it was -82.3% (active). Besides, the growth is 93.4% in the assay with A549/ATCC NSCLC; 2.47% (active) in the assay on 786-0 renal; -84.5% (active) in the assay with COLO 205 colon; 101% with DU-145 prostate; -51.6% (active) in the assay with K-562 leukemia; -73.6% (active) with MALME-3M melanoma. For the same molecule, the growth was -6.69% (active) with MDA-MB-231 breast; -39.8% (active) in the assay with RXF 393 renal; 28.3% with SF-268 CNS; 110% with SF-295 CNS; 11.8% in the assay with SF-539 CNS; 39.3% with UACC-257 melanoma. In addition, in the assay on M14 melanoma, the growth is 37.9%.
